Assay results published in PubChem BioAssay.
The source made the active and inactive calls.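 How the source made its calls, unless noted: active means compounds killing one labelled cell type while sparing the other, by normalised counts and ratio limits, not self-fluorescent; inactive means the rest.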

Columns and labels:
[1] = differential killing of epithelial or mesenchymal cells, primary screen, imaging, PC-3E GFP, TEM4-18 mCherry, co-culture (AID 1345086); details: imaging cell counts, at 1 µM; for red/green cell ratio (normalised): actives lie on both sides, counts scaled to control wells, 1 = unselective;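 on all read-outs here: cells exposed to compound for 72 h before imaging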;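 on red/green cell ratio (normalised): normalised mesenchymal count divided by normalised epithelial count so high means epithelial killing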
[2] = sensitizers of A549 cells to miR-34 induction, primary screen, imaging, A549 dox-inducible miR-34, nuclei and caspase counts (AID 1347080;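 active means compounds whose cell count with miR-34 switched on is under 0.7 times the count with it off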); details: A549 miR-34 inducible, Hoechst nuclei count, 48 h
[3] = measured here: epithelial PC-3E GFP cell survival
[4] = measured here: mesenchymal TEM4-18 mCherry cell survival
[5] = stronger effect = lower value, cell number ratio, induced over uninduced
[6] = measured here: relative caspase fold change +Dox/-Dox
[7] = measured here: total cells with miR-34 induction, stronger effect = lower value
[8] = measured here: total cells without miR-34 induction

SMILES	red/green cell ratio (normalised) [1]	normalised cell number [1, 3]	normalised cell number [1, 4]	fold change [2, 5]	fold change [2, 6]	cell count [2, 7]	cell count [2, 8]
CCN(CC)C(=O)C1(c2ccccc2)CC1CN (centres undefined)	0.9 (inactive)	1.08	0.98	0.92 (inactive)	0.893	8180	8890
COc1cc(O)cc(C(=O)c2ccccc2)c1S(=O)(=O)O	1 (inactive)	1.17	1.18	0.973 (inactive)	0.886	9730	10000
C[C@]1(Cn2ccnn2)C(C(=O)O)N2C(=O)CC2S1(=O)=O (some centres undefined)	0.89 (inactive)	1.34	1.19	0.905 (inactive)	0.742	8100	8960
NC(=O)C1CCCN1C(=O)C(Cc1cnc[nH]1)NC(=O)C1CCC(=O)N1 (centres undefined)	1.11 (inactive)	0.94	1.04	0.936 (inactive)	0.922	8800	9400
CC1(C)O[C@@H]2CC3C4CCC5=CC(=O)C=C[C@]5(C)C4[C@@H](O)C[C@]3(C)[C@]2(C(=O)CO)O1 (some centres undefined)	0.93 (inactive)	1.22	1.14	0.861 (inactive)	1.01	5940	6900
Nc1nc(NC2CC2)c2ncn(C3C=C[C@@H](CO)C3)c2n1 (some centres undefined)	1.14 (inactive)	1.1	1.26	0.995 (inactive)	0.706	8880	8920
O=C1SCN(Cc2ccccc2)CN1Cc1ccccc1	0.9 (inactive)	0.96	0.86	0.983 (inactive)	0.637	8570	8710
O=c1[nH]cnc2c1ncn2C1O[C@H](CO)[C@@H](O)[C@H]1O (some centres undefined)	1.22 (inactive)	0.83	1.02	0.943 (inactive)	0.652	8910	9440
CC(C)OC(=O)CCC/C=C\C[C@@H]1[C@@H](/C=C/C(O)COc2cccc(C(F)(F)F)c2)[C@H](O)C[C@@H]1O (some centres undefined)	0.87 (inactive)	1.24	1.08	0.865 (inactive)	1.12	8710	10100
CC(=O)[C@@]12O[C@](C)(c3ccccc3)O[C@@H]1CC1C3CCC4=CC(=O)CC[C@]4(C)C3CC[C@@]12C (some centres undefined)	1.21 (inactive)	1.05	1.26	0.858 (inactive)	1.15	5100	5940
CCC(=O)Oc1ccc2c(c1)CCC1C2CC[C@@]2(C)C1CC[C@@H]2OC(=O)CC (some centres undefined)	1.36 (inactive)	0.8	1.09	0.968 (inactive)	0.855	8160	8430
CC(C)C/C=C/C=C\C(=O)N[C@@H](CC(N)=O)C(=O)N[C@@H]1C(=O)N[C@H](c2ccc(O)cc2)C(=O)N[C@H](CCCN)C(=O)N[C@H]([C@H](C)O)C(=O)N[C@@H](c2ccc(O)cc2)C(=O)N[C@H](c2ccc(O)cc2)C(=O)N[C@@H]([C@H](C)O)C(=O)N[C@@H](Cc2ccccc2)C(=O)N[C@H](CCCN)C(=O)N[C@@H](c2ccc(O[C@@H]3O[C@H](CO)[C@H](O)[C@@H](O)[C@@H]3O[C@@H]3O[C@H](CO)[C@@H](O)[C@H](O)[C@H]3O)cc2)C(=O)NC(C(C)O)C(=O)N[C@@H](c2ccc(O)cc2)C(=O)NCC(=O)N[C@@H](CC(C)C)C(=O)N[C@H](C)C(=O)N[C@@H](c2ccc(O)c(Cl)c2)C(=O)O[C@@H]1C(N)=O (some centres undefined)	0.89 (inactive)	1.04	0.93	0.899 (inactive)	0.946	8820	9820
